# An excerpt weighted towards active compounds, which were near 3.5% of everything screened.
# FBW7 act = FBW7 E3 ligase activators, primary screen, biochemical, AlphaScreen, human; normalized activity (activation), % at 26.1 µM; 650,000 compounds, 0.13% hits; F-box/WD repeat-containing protein 7 (Homo sapiens), Q969H0; AlphaScreen FBW7–phospho-cyclin E peptide binding, activator screen; in the data active means normalized activity above about 1.9%;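 further: purified mutant Fbw7 with reduced substrate affinity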
# TEAD-YAP block = TEAD-YAP interaction inhibition, primary screen, TEAD-YAP interaction inhibitor project, luminescence, HEK-TIYL cells. TEAD-Gal4/YAP UAS-luciferase luminescence. inhibition, % at 9.12 µM. 640,000 compounds, 1.4% hits; in the data active means inhibition above about 32%;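 further: 0% = median of test compound wells and 100% = reference inhibitor wells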
# GPR151 ag = activators of human GPR151, primary screen, cell-based, PathHunter beta-arrestin, luminescence; G-protein coupled receptor 151 (Homo sapiens), Q8TDV0; 650,000 compounds, 1% hits; PathHunter beta-arrestin GPR151 cells; activation, % at 11.2 µM; in the data active means activation above about 4.9%;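 further: 0% = median of compound wells and 100% = cells with positive control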
# Target sequence (Q8TDV0 whole entry, looked up): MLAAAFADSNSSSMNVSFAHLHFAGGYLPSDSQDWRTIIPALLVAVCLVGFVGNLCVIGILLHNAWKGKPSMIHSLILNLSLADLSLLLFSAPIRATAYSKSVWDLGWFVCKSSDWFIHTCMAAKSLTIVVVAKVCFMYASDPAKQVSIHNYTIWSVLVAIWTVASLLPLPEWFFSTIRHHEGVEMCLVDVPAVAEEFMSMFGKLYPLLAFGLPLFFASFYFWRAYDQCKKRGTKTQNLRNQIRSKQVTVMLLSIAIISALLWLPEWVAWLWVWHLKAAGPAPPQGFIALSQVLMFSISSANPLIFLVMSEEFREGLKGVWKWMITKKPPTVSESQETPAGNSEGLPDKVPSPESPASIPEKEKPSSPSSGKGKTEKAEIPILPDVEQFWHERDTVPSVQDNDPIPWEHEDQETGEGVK
# MITF inh = MITF inhibitors, primary screen, biochemical, AlphaScreen, human; Microphthalmia-associated transcription factor (Homo sapiens), O75030; inhibition, % at 2.6 µM; AlphaScreen MITF homodimerization, bead proximity signal; 650,000 compounds, 0.91% hits; in the data active means inhibition above about 50%;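 further: 0% = vehicle wells with protein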
# GPR151 confirm = GPR151 activators, triplicate retest, confirmation, cell-based, PathHunter beta-arrestin, luminescence. shares compounds with GPR151 ag. GPR151 PathHunter beta-arrestin cells, 90 min; % of EA-reagent control over plate median. activation, % at 11.2 µM. 6,700 tested, under 10 active. AID 1508609, 2020;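 active means mean percent activation across replicates above the confirmation screen cutoff of 4.91%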
# GPR119 ag = GPR119 activators in beta-arrestin cells, counter-screen for GPR151 activator project, cell-based, PathHunter beta-arrestin, luminescence, triplicate | 90 min; 0 = compound-well median, 100 = enzyme-acceptor control | shares compounds with GPR151 ag | activation, % at 11.2 µM | AID 1508611, 2020 | 6,700 compounds, 0.3% hits;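 active means mean percent activation in the counterscreen above 29.09%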;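 further: counterscreen on off-target GPR119 to flag nonselective hits from the GPR151 activator screen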
# * = called active by the depositor; . = not tested or not shown.
SMILES,FBW7 act,TEAD-YAP block,GPR151 ag,MITF inh,GPR151 confirm,GPR119 ag
C(=N\Nc1ccccc1)/c1ccc2c(c1)OCCO2,0,-11,5.3*,6,-1,-3
C=CCn1c(SCC(=O)Nc2cccc(SC)c2)nnc1-c1ccccc1O,0,10,5.7*,-6,1,-2
Cc1[nH]c2ccccc2c1C(c1cccnc1)c1c(C)[nH]c2ccccc12,0,-6,0,16,.,.
COC(=O)c1cc2sc(C)cc2n1Cc1cc(=O)n2ccccc2n1,0,-1,9.1*,-3,0,2
CN1CCN(C(CNC(=O)Nc2ccc(F)cc2)c2ccc3c(c2)CCN3C)CC1 (stereo not drawn),0,1,0,0,.,.
O=C(NCCC1=CCCCC1)c1ccc(N2CC3CC(C2)c2cccc(=O)n2C3)c(NC(=O)c2ccc(F)cc2)c1 (stereo not drawn),0,4,1,0,.,.
CCOC(=O)C1=C(C)Nc2nnnn2C1c1cccc(O)c1 (stereo not drawn),0,1,13*,-1,-1,2
CCOC(=O)c1ccc(COC(=O)c2cc(Br)ccc2NC(C)=O)cc1,0,-13,6.3*,-1,0,-1
CCCn1c(C2CC2)nc2ccccc21,0,-2,9.9*,-1,0,2
Cc1cc2[nH]c(=O)c(=O)[nH]c2cc1S(=O)(=O)NC1CCC(C)CC1 (stereo not drawn),0,-6,7.4*,2,1,3
COCCCNc1c(F)c(F)c(/C=C/CN2CCOCC2)c(F)c1F,0,-32,1,38,.,.
CC1=C(C(=O)Nc2cccc(C(F)(F)F)c2)C(c2cccs2)C2=C(CCCC2=O)N1 (stereo not drawn),0,1,6.5*,2,0,8
CCOC(=O)C1=C(C)N=C2SCC(=O)N2C1c1ccc(OC)c2ccccc12 (stereo not drawn),0,7,2,2,.,.
O=C(CN1CCCCCC1)Nc1ccccc1N1CCCCC1,0,6,-1,31,.,.
CC1(C)N=C(N)N=C(N)N1c1ccc(F)cc1,0,6,-1,1,.,.
Cn1nccc1Nc1nc(C(=O)Nc2ccccc2)cs1,0,-14,5.6*,9,0,-7
C#CCCCO/N=C1\C[C@@H](O)[C@@H](O)[C@@H]2[C@@H]3C(=O)N([C@@H](C)c4ccccc4)C(=O)[C@@H]3CC[C@H]12,0,.,9.5*,14,1,6
O=C(CSCc1ccc(Cl)cc1)NCCSCc1ccco1,0,-3,7.8*,5,-1,-16
COc1cccc(OCC(=O)Nc2cccc(C)n2)c1,0,-42,1,-3,.,.
CC(C)(C)C(=O)COc1ccc2c(C(F)(F)F)cc(=O)oc2c1,0,6,0,6,.,.
Cn1c(CCN2C(=O)CCC2CCNCc2ccncc2)nc2ccccc21 (stereo not drawn),0,9,-1,6,.,.
O=C(O)CCCCCn1c(SCC(=O)c2ccccc2)nc2ccsc2c1=O,0,0,6.5*,23,0,8
CC(C)(O)C#Cc1ccc(C(=O)NC(Cc2c[nH]c3ccccc23)C(=O)O)cc1 (stereo not drawn),0,-3,12*,-2,1,7
O=C(N/C(=C/c1ccc(F)cc1)C(=O)N1CCCCC1)c1ccco1,0,-2,6.6*,-8,0,2
CC(C)C(=O)Nc1ccc(NC(=O)C2CCCCC2)nc1,0,-57,1,17,.,.
CN(CCOC(=O)COc1ccc(Br)cc1)Cc1ccccc1,0,5,0,-14,.,.
O=C(O)CC1NC(=O)c2ccc(Br)cc21 (stereo not drawn),1,4,18*,15,0,-9
O=C(Cc1cn(-c2ccc(Oc3ccccc3)nn2)c2ccccc12)NCCOc1ccccc1,0,-12,3,14,.,.
COc1ccc(/C=C(/C#N)c2cccc([N+](=O)[O-])c2)c(OC)c1,0,8,-1,15,.,.

# Screening data deposited in PubChem BioAssay by The Scripps Research Institute Molecular Screening Center.
